Data on 7 compounds can be found in PubChem BioAssay (NCI).

SMILES strings stand for the structures. This is part of a sample that, as a whole, favours compounds with a hit. Of some 83,000 tested, about 20% had one in any assay.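 Treatment: one concentration, 48 hours, 96-well format. Scoring: percent growth, with anything below 10 considered active.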 Unmarked numbers belong to inactive results. Calls of active or inactive are those of the source.

Holding throughout (experiment): NCI-60 one-dose screen, 48 h (100 = growth as untreated, 0 = no growth, -100 = all killed)
Details in all cases: 10 µM unless noted

In assay [1] the test system is HCT-15 colon.
Assay [2] deals with HT29 colon.
Assay [3] has as its system SNB-75 CNS.
For assay [4], the system named is SNB-19 CNS.
Assay [5] has as its system U251 CNS.
Assay [6] relates to PC-3 prostate.
For assay [7], the system named is SK-MEL-5 melanoma.
Assay [8] relates to UACC-62 melanoma.
The subject of assay [9] is LOX IMVI melanoma.
Assay [10] has as its system SK-MEL-28 melanoma.
Assay [11] has as its system SK-MEL-2 melanoma.
Assay [12] concerns EKVX NSCLC.
Assay [13] relates to SN12C renal.
Assay [14] has as its system UO-31 renal.
Assay [15] deals with TK-10 renal.
Assay [16] concerns ACHN renal.
Assay [17] has as its system CAKI-1 renal.
The subject of assay [18] is A498 renal.
The test system of assay [19] is CCRF-CEM leukemia.
For assay [20], the system named is MOLT-4 leukemia.

With `COC1=CC(=O)C(OC)=C(O)C1=O`, the growth was 97.7% in [1]; 106% in assay [2]; 77% in assay [3]; 101% in assay [4]; 101% in assay [5]; 97.2% in assay [6]. Further, the growth in assay [7] is 97.8%; in assay [8], 96.1%; in [9], 99.6%; in assay [10], 102%; in assay [11] it was 105%; in assay [12] it was 98.1%. Further, the growth in assay [13] is 98.2%; in assay [14], 93.1%; in assay [15] it was 105%; in [16], 98.2%; in assay [17], 93.9%; in [18], 106%. Moreover, the results for the growth in assay [19] and in assay [20] were 108% and 107%, respectively.

Take `OB(O)c1ccsc1-c1nc2ccc3[nH]ncc3c2c2c1CCCC2`: the growth in assay [1] is 31.3%; in assay [2], 45.9%; in assay [3], 35.2%; in [4], 76.1%; in assay [5], 65.9%; in assay [6], 69.4%. Moreover, the growth in assay [7] is 57.6%; in [8] it was 45.2%; in assay [9], 41.1%; in [10], 72.8%; in assay [11], 55.9%; in [12] it was 34.7%. The growth is 56.4% in [13]; 38.3% in assay [14]; 48.7% in [15]; 23.3% in assay [16]; 13.7% in assay [17]; -2.71% (active) in assay [18]. Besides, the growth was 56.2% in assay [19] and 58.5% in [20].

With `O=C1/C(=C/c2ccc(-c3ccccc3C(F)(F)F)o2)SC(=S)N1CCc1ccc(O)cc1`, the growth in [1] is 29.6%; in assay [2], 14.8%; in assay [3] it was 29.2%; in [4], 87.8%; in assay [5], 44.1%; in assay [6], 48.6%. Further, the growth in assay [7] was 84.4%; in assay [8] it was 47%; in assay [9], 41.4%; in [10], 69.5%; in assay [11] it was 70.1%; in [12] it was 75.3%. Moreover, the growth in assay [13] is 66.6%; in [14] it was 40.1%; in assay [15], 83.1%; in [16] it was 66.3%; in [17] it was 33.8%; in assay [18], 79.1%. Also, the values for the growth in [19] and in assay [20] were 11.9% and 17.5%, respectively.

On to `CC1=C2[C@@H](CC1)[C@]1(C)O[C@@](C3CC3)(C[C@H]1OC(=O)CO)[C@H]2OC(=O)/C=C/c1ccccc1`, for which the growth in [1] is 97%; in [2], 89.5%; in assay [3], 88.2%; in [4], 90%; in assay [5], 88.3%; in assay [6], 68%. The growth is 92.9% in assay [7]; 73.1% in assay [8]; 84% in [9]; 107% in [10]; 97.2% in [11]; 87.7% in [12]. Further, the growth in assay [13] is 42.4%; in assay [14], -26% (active); in assay [15] it was 106%; in [16], 9.75% (active); in assay [17], 71.4%; in assay [18], -39.1% (active). Further, the growth in assay [19] is 90.3%; in assay [20], 77.6%.

As for `COc1nc2ccc(C)cc2cc1/C=[N+](\[O-])c1ccccc1`, the growth in assay [1] is 77.2%; in assay [2], 95.1%; in [3] it was 79.5%; in assay [4] it was 86.6%; in [5] it was 95.4%; in assay [6], 68.2%. The growth was 96.2% in assay [7]; 76.6% in [8]; 77.8% in [9]; 97.6% in assay [10]; 100% in [11]; 77.8% in assay [12]. Moreover, the growth in [13] was 90.1%; in [14] it was 59.4%; in assay [15], 116%; in [16], 83.5%; in assay [17], 82.3%; in assay [18], 75.6%. Further, the growth in [19] was 46.6%; in assay [20] it was 82.8%.

In the case of `COC(=O)[C@H]1Cc2c([nH]c3ccccc23)[C@@H](c2cccs2)N1`, the growth is 102% in assay [1]; 97.1% in [2]; 83.8% in assay [3]; 98.2% in assay [4]; 97.7% in assay [5]; 100% in assay [6]. In addition, the growth in [7] is 100%; in assay [8] it was 89.5%; in [9] it was 104%; in [10], 107%; in assay [11] it was 97.2%; in [12] it was 96.3%. Also, the growth in assay [13] is 102%; in assay [14], 93%; in assay [15], 86.7%; in assay [16], 111%; in assay [17] it was 89.8%; in assay [18], 93.2%. Also, the figures for the growth in [19] and in assay [20] were 101% and 103%, respectively.

On to `Nc1c(C(=O)Nc2ccncc2)sc2nc3c(cc12)CCCCCCCC3`, for which the growth was -82.2% (active) in assay [1]; -92.6% (active) in [2]; -96.2% (active) in assay [3]; -77.1% (active) in assay [4]; -89.2% (active) in assay [5]; -18.9% (active) in assay [6]. Moreover, the growth in assay [7] was -96.1% (active); in [8], -94.9% (active); in [9], -84.7% (active); in assay [10], -91.4% (active); in assay [11], -86.7% (active); in assay [12] it was -31.2% (active). Besides, the growth in assay [13] was -65.1% (active); in [14], -95% (active); in assay [15] it was -75.6% (active); in [16] it was -98.8% (active); in [17] it was -94.8% (active); in assay [18] it was -9% (active). Moreover, the values for the growth in assay [19] and in assay [20] were -37.9% (active) and -40.6% (active), respectively.
